Source: PubChem BioAssay AID1619 (SRMLSC, 2009)
About 830 (0.38%) of roughly 220,000 compounds were called active.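 How the source made its calls: active means compound inhibiting the enzyme by more than half at any dose during confirmatory dose-response retesting; inconclusive means strong single-dose inhibitors picked by rank but not retested; inactive means the rest.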 Only a sample is shown. Measured potencies and affinities stand elsewhere.

Target: Leucine aminopeptidase (Plasmodium falciparum (isolate 3D7)) (UniProt Q8IL11)
Assay: P. falciparum M17LAP inhibitors, primary screen, biochemical, fluorogenic H-Leu-NHMec substrate, 1536-well (AID 1619);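 further: plate controls were full reaction with DMSO carrier for no effect and no enzyme background for full effect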
Conditions: recombinant M17LAP, H-Leu-NHMec fluorogenic kinetic assay; at 30 µM; stronger effect = higher value

Chain of Leucine aminopeptidase (Plasmodium falciparum (isolate 3D7)) (Q8IL11 whole entry, looked up): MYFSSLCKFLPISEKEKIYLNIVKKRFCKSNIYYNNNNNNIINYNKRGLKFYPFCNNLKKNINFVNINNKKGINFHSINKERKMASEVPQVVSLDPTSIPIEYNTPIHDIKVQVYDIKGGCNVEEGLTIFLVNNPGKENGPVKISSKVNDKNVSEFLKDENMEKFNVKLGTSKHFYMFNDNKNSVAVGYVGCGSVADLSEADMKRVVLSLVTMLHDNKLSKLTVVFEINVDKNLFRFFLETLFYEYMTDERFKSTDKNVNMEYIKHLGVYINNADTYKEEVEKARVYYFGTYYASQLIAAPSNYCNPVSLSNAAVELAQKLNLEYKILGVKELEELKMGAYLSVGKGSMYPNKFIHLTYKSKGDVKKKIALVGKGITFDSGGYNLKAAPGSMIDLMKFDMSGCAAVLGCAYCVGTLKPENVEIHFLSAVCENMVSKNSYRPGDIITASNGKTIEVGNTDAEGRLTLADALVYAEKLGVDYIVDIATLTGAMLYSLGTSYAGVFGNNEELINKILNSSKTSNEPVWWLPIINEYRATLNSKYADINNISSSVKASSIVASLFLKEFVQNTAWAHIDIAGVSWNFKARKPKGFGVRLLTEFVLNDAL

inhibition, inactive:
Cc1ccnc2ccc(SC(F)(F)F)cc12 1.01%
CCOC(=O)c1ccc(NC(=O)CN2C(=O)C3C4C=CC(C4)C3C2=O)cc1 (stereo not given) 28.7%
Cn1ccnc1SCC(=O)Nc1cccc(C(F)(F)F)c1 15.9%
CC(=O)c1cccc(NC(=O)CN2C(=O)C3C4C=CC(C4)C3C2=O)c1 (stereo not given) 31.7%
Cc1cccc(NC(=O)CSc2nc(N)cc(N)n2)c1 34.4%
COC(=O)c1cccc(NC(=O)CSc2nnc(C)n2C)c1 12.6%
COc1cccc(NC(=O)CSc2nc(N)cc(N)n2)c1 47.2%
COC(=O)c1cccc(NC(=O)COC(=O)CSc2nc(C)cc(C)n2)c1 5.31%
Cc1cc(C(F)(F)F)nc(SCC(=O)Nc2ccccc2)n1 -7.44%
CCCNC(=O)Nc1ccc(C(F)(F)F)cc1 6.33%
CC1(C)CC(=O)c2cnc(NC(=O)CSc3nc4ccccc4o3)nc2C1 8.26%
NC(=O)c1cc(-c2ccncc2)nc2ccc(Cl)cc12 8.6%
Cn1c(=O)n(C)c2cc(S(=O)(=O)Nc3ccccc3O)ccc21 -0.99%
C/C(=C1/SC(N2CC(C)OC(C)C2)=NC1=O)c1ccccc1 (stereo not given) 1.49%
Cc1ccc(S(=O)(=O)Nc2nc(C)cc(NCCN)n2)cc1 -5.52%
CCOC(=O)N1CCN(CCC(=O)Nc2ccc(OC)cc2)CC1 5.12%
Cc1cc(C)c(S(=O)(=O)Nc2cccc3nsnc23)c(C)c1 3.04%
Cc1ccc2nsnc2c1S(=O)(=O)Nc1cccc2nsnc12 2.26%
COC(=O)c1cc(C#N)c(NCc2ccccc2)nc1C -1.82%
Cc1nn(C)cc1CN(C)C(=O)c1cc(COc2ccc(F)cc2F)on1 -16.1%
O=C1OCC2OC(O)C(O)C(O)C2OC(=O)c2cc(O)c(O)c(O)c2-c2c(O)c(O)c3oc(=O)c4c(c(O)c(O)c5oc(=O)c2c3c54)-c2c1cc(O)c(O)c2O (stereo not given) 20.8%
COc1cccc(NC(=O)Cn2c(=O)n(CCC(=O)NCc3ccco3)c(=O)c3ccccc32)c1 -7.32%
CCn1c(N2CCN(CC(=O)c3c(C)n(C)c4ccccc34)CC2)nc2c1c(=O)[nH]c(=O)n2C 16.3%
CN(Cc1nc(Cc2ccccc2F)no1)CC1(N2CCOCC2)CCCCC1 -3.08%
CN(Cc1cc2ccccc2[nH]c1=O)C(=O)COc1ccccc1 -2.37%
O=C1C2CC=C(Cl)CC2C(=O)N1CCc1ccccc1 (stereo not given) 51.8%
O=C1C2CC=C(Cl)CC2C(=O)N1CCC[n+]1ccccc1 (stereo not given) -3.64%
CCOC(=O)N1CCN(C(c2ccc(F)cc2)c2sc3nc(C)nn3c2O)CC1 (stereo not given) -1.83%
C/C(=N/O)c1c(O)c(C)c(-c2ccccc2)n(-c2ccccc2)c1=O 46.8%
CC(=O)c1c(O)c(C)c(-c2ccccc2)n(-c2ccccc2)c1=O 31.5%
CCO/N=C(/C)c1c(O)c(C)c(-c2ccccc2)n(-c2ccccc2)c1=O 45.5%
C=CCO/N=C(\C)c1c(O)c(C)c(-c2ccccc2)n(-c2ccccc2)c1=O 54%
COc1cc(/C=N/NC(=O)c2sc(N)c(C#N)c2C)ccc1O 3.64%
COc1ccc(Cn2c(SC)nc3ccccc32)cc1[N+](=O)[O-] -7.5%
CCCn1nnc(NC(=O)c2ccc(Br)cc2)n1 -4.35%
Cc1ccsc1/C=N/NC(=O)CSCc1ccc(Cl)cc1 3.08%
Cc1cc(C)c(S(=O)(=O)Nc2c(C)[nH]c(=O)[nH]c2=O)c(C)c1 -3%
Cc1cccc2cc(CN(Cc3ccc(F)cc3)C(=O)N3CCOCC3)c(=O)[nH]c12 6.9%
CN1/C(=C\C(=O)CSc2nnc(N)s2)C(C)(C)c2ccccc21 30.2%
CN1/C(=C\C(=O)CSc2nnc(NCc3ccccc3)s2)C(C)(C)c2ccccc21 -5.09%
CC1CCCC(C)N1C(=O)CSc1nnc(NC(=O)c2cccs2)s1 (stereo not given) 35.8%
COc1cccc(Nc2nnc(SCC(=O)N3CCOCC3)s2)c1 31.6%
COc1ccccc1Nc1nnc(SCC(=O)N2CCCC2)s1 28.9%
O=C(Cc1cccs1)Nc1nnc(SCC(=O)N2CCCCC2)s1 4.31%
COc1ccc(NC(=O)COC(=O)C2=COCCO2)cc1OC -5.64%
O=C(CN1CCCCC1)NC(=O)NCc1ccccc1 -1.39%
C=CCNC(=O)C(=O)c1cccn1-c1ccsc1C(=O)OC 1.96%
CCOP(=O)(OCC)C(Nc1cccc([N+](=O)[O-])c1)c1ccccc1 (stereo not given) -1.19%
CC(C)CSc1nnc2[nH]c(=O)cc(N)n12 -1.75%
CCOC(=O)c1oc2cc(O)ccc2c(=O)c1-c1ccc(OC)cc1 14.6%
COC(=O)N/N=C/c1c[nH]c2ccccc12 14.5%
Fc1c(F)c(F)c(N/N=C/c2c[nH]c3ccccc23)c(F)c1F -1.25%
COc1cccc(NC(=O)Nc2nnc(CC(=O)NCc3ccccc3)s2)c1 8.42%
COc1ccc(NC(=O)CSc2ncc(-c3ccc(F)cc3)n2Cc2ccco2)cc1 -16.2%
CCCOC(=O)c1c(NC(=O)C2CCCO2)sc(C(=O)OC)c1C (stereo not given) 8.59%
COc1ccc(-c2ccnc(SCC(=O)Nc3ccccn3)n2)cc1 7.81%
O=C(CSc1nc(O)cc(=O)n1-c1ccccc1)Nc1ccccn1 14.8%
Cc1cc(-c2ccccc2)nc(SCC(=O)N2CCCC2)n1 1.7%
CC1CCCCN1C(=O)CSc1nc(-c2ccccc2)cn1N (stereo not given) 14.6%
O=C(N1CCC(O)(c2cccnc2)CC1)C12CC3CC(CC(C3)C1)C2 3.02%
Cc1oc(C(C)(C)C)cc1C(N)=O 5.9%
Cc1c(N(C(=O)CNC(=O)c2ccccc2)C2(C(=O)NC3CCCCC3)CCCCC2)c(=O)n(-c2ccccc2)n1C -1.39%
Clc1ccc(Nc2ccc(-n3ccnc3)nn2)cc1Cl 2.24%
Cc1cc(C(=O)NCc2cccs2)n(-c2ccccc2)n1 -1.13%
COc1ccccc1NC(=S)NC(=O)c1c(-c2ccccc2Cl)noc1C -2.71%
CC(C)NC(=O)/C(C#N)=C/c1ccc(N(C)C)o1 48.4%
CC(C)NC(=O)/C(C#N)=C\c1ccc(N(C)C)o1 38%
Cc1nn(CC(=O)N2CC(=O)Nc3ccccc32)c(C)c1[N+](=O)[O-] 1.29%
CCOC(=O)c1sc(NC(=S)NC(=O)C2CCCC2)cc1C -3.81%
O=C(O)C1CCCN(S(=O)(=O)c2ccc(Br)s2)C1 (stereo not given) -0.9%
O=C(O)/C=C/c1cn(Cc2ccccc2)nc1-c1ccccc1 22.2%
Cc1ccc(-c2nn(Cc3ccccc3)cc2/C=C/C(=O)O)cc1 38.8%
O=C(O)/C=C\C(=O)Nc1ccc(Oc2ccccc2)cc1 15%
O=C(O)/C=C/C(=O)Nc1ccc(Oc2ccccc2)cc1 -0.33%
CCS(=O)(=O)N1CCC(C(=O)NCc2ccc(OC)cc2)CC1 5.05%
CCC(C)[C@H](Nc1nc(-c2ccccc2)nc2c1oc1ccccc12)C(=O)O (stereo not given in full) 51.5%
Cc1nc(SCC(=O)O)c2oc3ccccc3c2n1 1.07%
O=C(O)CSc1nc(-c2ccccc2)nc2c1oc1ccccc12 28.6%
CCc1nc(N[C@H](C(=O)O)C(C)C)c2oc3ccccc3c2n1 3.02%
CCOC(=O)C1CCN(c2nc(-c3ccccc3)nc3c2oc2ccccc23)CC1 41.7%
NC(=O)C1CCN(c2nc(-c3ccccc3)nc3c2oc2ccccc23)CC1 -0.35%
COc1ccc(N=C2NC(=O)/C(=C/C=C/c3ccccc3)S2)cc1 3.51%
CCc1ccc(C2CC(c3ccc(Cl)cc3)n3nc(N)nc3N2)cc1 (stereo not given) -1.74%
CCC(CC)Nc1ccc(C(CC(N)=O)NC(=O)Cc2ccc(Br)cc2)cc1[N+](=O)[O-] (stereo not given) -4.54%
CN(C)c1ccnc2sc(C(=O)NCc3ccccc3)c(N)c12 -4.21%
Cc1ccc(NC(=O)CCC(=O)OCC(=O)c2ccc(Oc3ccc([N+](=O)[O-])cc3)cc2)c(C)c1 13.8%
COc1ccc(NC(=O)CSc2nnc(NC(=O)c3ccco3)s2)cc1 22.5%
Cc1cccc(C)c1NC(=O)CSc1nnc(NC(=O)c2ccccc2C(=O)O)s1 19.1%
O=C(CSc1nnc(NC(=O)c2ccco2)s1)Nc1ccc(F)cc1 -1.02%
CC(C)c1nnc(NC(=O)CSc2nnc(NC(=O)c3c(F)cccc3F)s2)s1 2.85%
C=CCn1cnc2sc(C(=O)Nc3ccccc3OC)c(C)c2c1=O 7.04%
Clc1ccc(-c2cc(COc3ccc4ccccc4c3)no2)cc1 -2.54%
COc1ccc(C(=O)CSc2nc(N)nc(SC)c2C#N)cc1 -5.8%
CCN1C(=O)/C(=C\c2ccc(-c3ccc([N+](=O)[O-])cc3OC)o2)SC1=Nc1cccc(C(=O)O)c1 28.7%
CN1C(=O)/C(=C/c2ccco2)SC1=Nc1ccc(N2CCOCC2)cc1 -4.86%
